Source: PubChem BioAssay
Values joined by “and” are separate entries in the source; they are usually repeats but may differ in a detail not shown here. Equal entries are not always repeated. A structure can be active in one record and inactive in another. Active and inactive are the calls of the source. Unless noted, no rule for the calls is given here.

Columns and labels:
[1] = P. berghei load reduction in hepatocytes – cell-based, HepG2, luciferase luminescence, HepG2 viability, primary screen (AID 624349; in the data active = parasite load remaining mostly below about 12%, no sharp cut-off; inactive = mostly above about 10%;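 also: 100% = mean of DMSO negative control wells on the same plate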); conditions: P. berghei liver stage in HepG2, luciferase luminescence, concentration not given here; parasite load remaining: stronger effect = lower value; viability: measured here: HepG2 viability without parasites
[2] = system: Hepatitis C virus NS3 helicase; experiment: blockers of NS3h binding to ssDNA – biochemical, fluorescence polarization, LOPAC1280 library, primary screen (AID 687035; in the data active = inhibition above about 37%); conditions: Purified HCV NS3 helicase, Cy5-dT15 ssDNA binding fluorescence polarization; stronger effect = higher value; concentration not given here
[3] = compounds altering Cy5-DNA-NS3h complex signal – biochemical, LOPAC1280, artefact control for HCV NS3 helicase inhibitor project (AID 687037); conditions: Cy5-DNA-NS3h complex fluorescence interference counterscreen
[4] = signal quenchers or enhancers, Cy5 substrate/SSB – biochemical, NIH Clinical Collection, E. coli SSB, artefact control for HCV NS3 helicase inhibitor project (AID 743268); conditions: Cy5-oligo bound E. coli SSB, fluorescence interference
[5] = system: Hepatitis C virus NS3 helicase; experiment: blockers of NS3h binding to DNA – biochemical, fluorescence polarization, NIH Clinical Collection, primary screen (AID 743270); conditions: NS3 helicase binding to Cy5-dT15 DNA, stronger effect = higher value, concentration not given here
[6] = target: Single-stranded DNA-binding protein (Escherichia coli (strain K12)) (UniProt P0AGE0); experiment: SSB-ssDNA binding inhibitors – biochemical, fluorescence polarization, NIH Clinical Collection, counter-screen for HCV NS3 helicase inhibitor project (AID 743271; in the data active = inhibition above about 28%); conditions: E. coli SSB-DNA binding, stronger effect = higher value, concentration not given here
[7] = compounds distorting NS3 helicase fluorescence signal – biochemical, NIH Clinical Collection, artefact control for HCV NS3 helicase inhibitor project (AID 743272); conditions: fluorescence interference counterscreen, HCV NS3 helicase assay; stronger effect = lower value;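 also: HCV NS3 helicase with a Cy5 labelled single stranded DNA probe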
[8] = system: Neuropilin-2 / VEGF-C interaction (human); experiment: small molecules blocking Neuropilin-2/VEGF-C interaction – biochemical, microplate binding format, z-score (AID 743281); conditions: microplate NRP2/VEGF-C binding assay; stronger effect = lower value
[9] = Wnt pathway potentiators raising nuclear beta-catenin – imaging, WNT3A-conditioned medium, mouse C2C12, NPC library, primary screen (AID 1117326; in the data active = nuclear beta-catenin stimulation mostly above about 4.2%, no sharp cut-off; inactive = mostly below about 10%); conditions: stronger effect = higher value
[10] = stimulators of insulin release from INS-1E, primary screen, cell-based, 5 mM glucose, NPC library (AID 1117329;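 active = compound raises insulin release from rat beta cells at 5 mM glucose, no numeric limit stated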); conditions: rat INS-1E insulin secretion, at 10 µM, stronger effect = higher value
[11] = growth inhibition of GSK3B-pretreated HCT116 cells – cell-based, CellTiter-Glo, 0.2 to 20 µM (AID 1117336;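 active = compounds lowering colon cancer cell viability after pretreatment blocking the GSK3B kinase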); conditions: HCT116 viability after GSK3B inhibitor, at 20 µM, stronger effect = higher value
[12] = inhibition of endothelial tube formation, primary screen, imaging, VEGF stimulated, CD31 staining, tube area, NPC library (AID 1117340;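 active = compound that reduces growth-factor-driven endothelial tube area in a mixed cell culture, no cutoff stated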); conditions: VEGF-stimulated ADSC/ECFC co-culture, at 10 µM, stronger effect = higher value
[13] = GLP1 release stimulators, primary, NCI-H716, NPC library (AID 1117341;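 active = compound raises GLP1 secretion from the human gut endocrine cells, with no numeric limit stated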); conditions: NCI-H716 cells, at 10 µM, stronger effect = higher value
[14] = HCT116 colon cancer cell growth inhibition, primary screen, CellTiter-Glo luminescence, NPC library (AID 1117342;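 active = compounds that lower survival of HCT116 colon cancer cells in the luminescence readout, no numeric limit stated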); conditions: at 20 µM (top of the series)
[15] = reduced SW480 viability measured with CellTiter-Glo, NPC library, primary (AID 1117343;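 active = compounds that lower viability of the colon cancer cells in the luminescence readout, with no numeric limit stated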); conditions: CellTiter-Glo luminescence; at 20 µM (top of the series)
[16] = NPC library primary testing for decreased DLD-1 cell viability via CellTiter-Glo (AID 1117346;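 active = compounds that lower survival of DLD-1 colon cancer cells in the luminescence readout, no cutoff given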); conditions: DLD-1 viability, CellTiter-Glo luminescence; at 20 µM (top of the series)

| SMILES | parasite load remaining [1] | viability [1] | inhibition [2] | fluorescence ratio (interference) [3] | fluorescence ratio [4] | inhibition [5] | inhibition [6] | fluorescence ratio [7] | z-score [8] | nuclear beta-catenin stimulation ([9]; at 10 µM) | nuclear beta-catenin stimulation ([9]; stimulation, at 2 µM) [%] | insulin secretion stimulation [10] | viability decrease [11] | tube area decrease [12] | GLP1 secretion stimulation [13] | inhibition of viability [14] | viability decrease (inhibition) [15] | viability decrease (inhibition) [16] |
| --- | --- | --- | --- | --- | --- | --- | --- | --- | --- | --- | --- | --- | --- | --- | --- | --- | --- | --- |
| O=C1N(c2ccccc2)c2ccccc2C1(Cc1ccncc1)Cc1ccncc1 | 77.9% (inactive) | 65.3% | -7% (inactive) | 0.9 (inactive) | 0.98 (inactive) | -11.6% (inactive) | -1.18% (inactive) | 0.93 (inactive) | -0.0491 (inactive) | 0.2% (inactive) | 3.8 | 1.2% (inactive) | -9.5% (inactive) | 17.6% (inactive) | 2.6% (inactive) | -4.7% (inactive) | 23.8% (inactive) | -3.9% (inactive) |
| NC1CCN(c2cccc(Cl)n2)CC1 | 103% (inactive) | 71.3% | -6% (inactive) | 1 (inactive) | 2.95 (active) | -1.19% (inactive) | 133% (active) | 0.9 (inactive) | -0.326 (inactive) | -1.8% (inactive) | 1.1 | -0.7% (inactive) | -6.2% (inactive) | 3.8% (inactive) | 3.8% (inactive) | 14.7% (inactive) | 28.7% (inactive) | -9.7% (inactive) |
| CC(N)C12CC3CC(CC(C3)C1)C2 (stereo not drawn) | 59.2% (inactive) and 69.6% (inactive) and 54.8% (inactive) | 94.8% and 97.2% and 73% |  |  | 1.02 (inactive) | -2.27% (inactive) | 1.81% (inactive) | 1.03 (inactive) |  | 1.8% (inactive) | 0.3 | 11% (inactive) | -3.4% (inactive) | 15.2% (inactive) | -0.1% (inactive) | 7.6% (inactive) | 60.8% (active) | 6.65% (inactive) |
| Nc1nnc(-c2cccc(Cl)c2Cl)c(N)n1 | 90.9% (inactive) and 119% (inactive) and 49.7% (inactive) | 105% and 77.7% and 112% | -5% (inactive) | 1 (inactive) | 1.03 (inactive) | 0.4% (inactive) | -1.64% (inactive) | 0.99 (inactive) | -0.624 (inactive) | 0.7% (inactive) | 0.5 | -0.4% (inactive) | -5.8% (inactive) | 9.4% (inactive) | -4.7% (inactive) | 9.7% (inactive) | 29.2% (inactive) | -4.7% (inactive) |
| NS(=O)(=O)Cc1noc2ccccc12 | 75.4% (inactive) and 46.4% (inactive) | 89.2% and 110% |  |  | 1 (inactive) | -6.82% (inactive) | -4.29% (inactive) | 1 (inactive) |  | 0.1% (inactive) | 0.4 | -1.7% (inactive) | -1.75% (inactive) | 3.7% (inactive) | 2.1% (inactive) | 4.9% (inactive) | 44.2% (inactive) | 24.9% (inactive) |
| Cc1cn([C@H]2C=C[C@@H](CO)O2)c(=O)[nH]c1=O | 72.2% (inactive) and 110% (inactive) | 107% and 74.4% | -2% (inactive) | 1 (inactive) | 1.04 (inactive) and 0.101 (active) | -3.56% (inactive) and -2.27% (inactive) | -0.87% (inactive) and -5.05% (inactive) | 0.98 (inactive) and 1.04 (inactive) | 0.0189 (inactive) | -0.2% (inactive) | 1.1 | 4.4% (inactive) | -0.2% (inactive) | -1.6% (inactive) | -0.3% (inactive) | 1.2% (inactive) | -4.8% (inactive) | -8.9% (inactive) |
| C#C[C@]1(O)CC[C@H]2[C@@H]3CCc4cc(O)ccc4[C@H]3CC[C@@]21C | 111% (inactive) | 66.2% |  |  | 0.98 (inactive) | 1.98% (inactive) | -0.87% (inactive) | 0.92 (inactive) |  | 1.5% (inactive) | 0.8 | 10.3% (inactive) | 45.9% (inactive) | 85.8% (active) | -3.4% (inactive) | 70.3% (active) | 65.6% (active) | 62.5% (active) |
| Nc1ccn([C@H]2CC[C@@H](CO)O2)c(=O)n1 | 89% (inactive) and 87.9% (inactive) and 17.9% (inactive) | 73.7% and 72.5% | 0% (inactive) | 1 (inactive) | 1.05 (inactive) | 2.77% (inactive) | -1.64% (inactive) | 1.02 (inactive) | 0.496 (inactive) | -1% (inactive) | -1.5 | -0.3% (inactive) | 6.9% (inactive) | -2.2% (inactive) | 1.4% (inactive) | -1.1% (inactive) | -0.9% (inactive) | 8.55% (inactive) |
| NC(=O)OCC(COC(N)=O)c1ccccc1 | 83.2% (inactive) and 111% (inactive) | 105% and 75.3% | -1% (inactive) | 1 (inactive) | 1.05 (inactive) | -2.77% (inactive) | -3.18% (inactive) | 0.9 (inactive) | 0.0538 (inactive) | -1.9% (inactive) | 0 | 0.3% (inactive) | -7.4% (inactive) | -7.6% (inactive) | -3% (inactive) | 4.1% (inactive) | -7.2% (inactive) | -12% (inactive) |
